Compounds with a hit are over-represented: about 3.9% of the library has one in this group of screens.
N-glyco inh: increase of ERlucT glycosylation luciferase signal, primary screen, N-linked glycosylation inhibitor project, D54 ERlucT cells, luminescence, set 2; AID 588692, 2011; hit rate 0.23% among 360,000; D54 ERlucT glycosylation luciferase reporter, 24 h; percent of 100 nM tunicamycin response; reporter increase, % at 12.5 µM;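 active = mean luciferase reporter signal, scaled so untreated is 0 and the glycosylation-blocking control 100, at or above a set limit in every replicate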;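 also: luciferase carries N-glycosylation sites so blocking glycosylation raises the light; 0% = median of neutral control wells and 100% = median of 100 nM tunicamycin wells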
ALR inh: inhibitors of human ALR sulfhydryl oxidase, primary screen, biochemical, H2O2 detection, HRP-luminol luminescence, single point. FAD-linked sulfhydryl oxidase ALR (Homo sapiens), P55789. hit rate 3.8% among 290,000. AID 485317, 2010. inhibition, % (no concentration beside the values). purified ALR, DTT oxidation;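 active = mean replicate inhibition above about 79%, with every replicate also reaching it, limit read from the data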
Target sequence (P55789 whole entry, looked up): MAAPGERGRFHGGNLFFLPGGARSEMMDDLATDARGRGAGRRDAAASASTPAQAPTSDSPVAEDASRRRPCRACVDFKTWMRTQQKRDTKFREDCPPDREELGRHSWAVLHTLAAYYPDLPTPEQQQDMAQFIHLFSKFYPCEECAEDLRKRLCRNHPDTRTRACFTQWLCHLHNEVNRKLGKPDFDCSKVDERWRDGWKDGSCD
SUMO Mot1 rescue: yeast Mot1-301 growth rescue at high temperature, primary screen, SUMOylation pathway inhibitor project, S. cerevisiae, ATP luminescence, 38.5C; S. cerevisiae Mot1-301 growth rescue; percent above DMSO median, 100 means doubled; growth rescue, % at 18.8 µM; hit rate 1% among 320,000; AID 2716, 2010;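 active = every valid replicate shows activation above 250% relative to neutral control wells; inactive = the rest, any valid replicate at or below 250%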;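 also: OY570 slx delta 5 strain wells were the positive control but not used for scaling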
CDK5 inh: inhibitors of human CDK5/p35 kinase, primary screen, biochemical, single concentration | inhibition, % at 10 µM | Cyclin-dependent kinase 5 (Homo sapiens) + Cyclin-dependent kinase 5 activator 1 (Homo … | hit rate 0.01% among 330,000 | Recombinant CDK5/p35, ADP-Glo luminescence, 60 min;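 active = highest replicate inhibition of at least 50% and at least 75% of replicates reaching 50%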;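 also: plate controls were DMSO neutral control for no effect and GW8510 at 10 µM for full effect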
CASP6 VEID inh: human caspase-6 inhibitors, primary screen, biochemical, VEID-R110 fluorescence, single point, set 2. hit rate 0.53% among 350,000. inhibition, % at 12.5 µM. purified caspase-6, Z-VEID-R110 cleavage fluorescence. AID 686996, 2013;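 active = mean inhibition across replicates at least about 35%, with every replicate also reaching that limit, limit read from the data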;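 also: 0% = median of neutral control wells and 100% = no fluorescence left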
Target sequence (P55212 24-179 limits assumed): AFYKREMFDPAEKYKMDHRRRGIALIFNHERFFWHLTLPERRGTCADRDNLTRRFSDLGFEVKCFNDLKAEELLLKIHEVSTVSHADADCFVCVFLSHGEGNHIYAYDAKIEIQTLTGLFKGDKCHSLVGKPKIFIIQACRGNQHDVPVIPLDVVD
Target sequence (P55212 194-293 limits assumed): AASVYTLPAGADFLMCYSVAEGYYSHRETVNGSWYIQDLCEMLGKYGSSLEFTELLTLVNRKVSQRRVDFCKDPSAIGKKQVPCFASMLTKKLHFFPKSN
NSD2 inh: NSD2 histone methyltransferase inhibitors, primary screen, biochemical, AlphaScreen, single concentration, set 2; hit rate 0.54% among 310,000; NSD2 peptide methylation, 120 min; Histone-lysine N-methyltransferase NSD2 (Homo sapiens), O96028; inhibition, % at 12.5 µM; AID 743445, 2014; in the data active = inhibition above about 50%
Starred values were filed as active, the others as inactive; . = not tested or not shown.

SMILES	N-glyco inh	ALR inh	SUMO Mot1 rescue	CDK5 inh	CASP6 VEID inh	NSD2 inh
CCN1C(=O)/C(=C/c2ccc(N3CCCC3)cc2)NC1=S	0.3	97.3*	6.4	0.6	.	-8.3
CC(=O)Nc1ccc(/C=N/Nc2nc3ccccc3s2)cc1	-12.2	.	.	0.2	-2.0	-0.7
Cc1ccc(NC(=O)CSC(N)=O)cc1Cl	1.4	99.5*	37.6	0.9	.	0.0
Cc1cc(C)cc(N(CC(=O)NC(C)C)C(=O)CCC(=O)Nc2ccccn2)c1	0.7	-5.5	3.9	-0.4	44.9*	0.0
C[C@H]1CN([C@@H](C)CO)C(=O)c2cccc(NC(=O)CCCCCC(=O)Nc3ccccc3N)c2O[C@@H]1CN(C)C	.	.	.	.	-5.1	.
Cc1c(C(=O)OCC(=O)N(CC(C)C)c2c(N)n(Cc3ccccc3)c(=O)[nH]c2=O)oc2ccccc12	-0.1	.	.	1.3	46.0*	0.4
COc1ccc(NC(=O)N(C)C[C@@H]2OCCCC[C@@H](C)Oc3ccc(NS(=O)(=O)c4ccc(C)cc4)cc3C(=O)N([C@@H](C)CO)C[C@H]2C)cc1	.	.	.	.	-1.8	.
CS(=O)(=O)N[C@H]1C[C@@H]2O[C@H](CO)CC[C@@H]2O[C@@H]1CCc1ccc(-c2ccccc2F)cc1	.	.	.	.	1.0	.
CCN1CCN(c2c(Cl)cccc2NC(=O)c2cccs2)CC1	-1.8	-1.3	8.2	-2.7	2.6	4.4
COc1ccc(-c2nc(CN3CCC(C(=O)N4CCOCC4)CC3)c(C)o2)cc1OC	0.3	-1.0	-6.5	-1.9	-6.0	-1.4
CN1CCN(C(=O)C[C@@H]2C[C@H]3c4cc(NC(=O)C5CCOCC5)ccc4O[C@H]3[C@H](CO)O2)CC1	.	.	.	.	-1.8	.
C[C@H](CO)N1C[C@H](C)[C@H](CN(C)Cc2ccc(Oc3ccccc3)cc2)Oc2ccc(NS(C)(=O)=O)cc2C1=O	.	.	.	.	0.1	.
Cc1ccc(S(=O)(=O)NNC(=O)c2ccc(F)cc2)cc1	0.4	30.4	-22.5	1.4	-1.9	0.3
C[C@@H]1CCCCO[C@H](CN(C)CC2CCCCC2)[C@H](C)CN([C@@H](C)CO)C(=O)c2cc(NS(=O)(=O)c3cccs3)ccc2O1	.	.	.	.	-0.5	.
C[C@@H]1CCCCO[C@H](CN(C)S(=O)(=O)c2ccc(Cl)cc2)[C@H](C)CN([C@H](C)CO)C(=O)c2cc(NC(=O)Cc3ccccc3)ccc2O1	.	.	.	.	3.0	.
CN1CCN(c2nc(Nc3ccc(F)cc3)nc(Nc3ccc(F)cc3)n2)CC1	4.4	90.8*	-3.1	2.0	-9.3	4.6
CC(=O)c1ccc(N2CCN(C(=O)CCN3C(=S)NC(C)(C)CC3C)CC2)cc1 (centres undefined)	1.2	1.1	21.7	-1.9	0.5	-2.0
CCN(CC)CCN(CC)Cc1ccccc1Br	1.8	-1.6	1.4	1.1	56.2*	2.9
S=C(N/N=C/c1cccs1)NC1CC2CCC1C2 (centres undefined)	-1.5	-0.2	2.0	0.0	-0.5	-0.6
CC1CC(C)CN(C(=O)CSc2nnc(N)s2)C1 (centres undefined)	2.2	95.2*	-10.8	-0.2	-0.5	3.6
CC(C)c1ccc(C(=O)N2CCCC(c3cc(C(=O)Nc4ccccc4Cl)no3)C2)cc1 (centres undefined)	-1.0	.	.	.	57.4*	3.3
COc1ccc2nc(SCC(=O)Nc3c(C)cccc3C)[nH]c2c1	-1.6	0.3	.	2.4	1.6	-1.0
COc1ccc(NC(=O)Nc2ccc3c(c2)C(=O)N([C@H](C)CO)C[C@H](C)[C@@H](CN(C)S(=O)(=O)c2ccccc2)OCCCC[C@H](C)O3)cc1	.	.	.	.	1.1	.
O=C(COC(=O)c1ccc([N+](=O)[O-])o1)NCCCc1ccccc1	-1.1	-14.3	3.4	1.8	48.9*	-0.3
COc1cccc(S(=O)(=O)N[C@H]2CC[C@H](CCN)O[C@@H]2CO)c1	.	.	.	.	3.4	.
SMILES	N-glyco inh	ALR inh	SUMO Mot1 rescue	CDK5 inh	CASP6 VEID inh	NSD2 inh
CC(=O)N1CCN(C(=S)c2ccc(Cl)cc2)CC1	1.4	-9.9	-23.5	-1.6	.	7.9
O=C(/C(=C/c1ccc(Cl)cc1)c1nc2ccccc2[nH]1)c1cccs1	-8.8	2.7	520.6*	-0.5	.	.
Cc1ccn2c(NC3CCCCC3)c(-c3ccc(SC4CCCCC4)cc3)nc2c1	.	.	.	.	-3.2	0.1
O=C(C[C@H]1CC[C@@H]2[C@H](COC[C@@H](O)CN2C(=O)Nc2cccc(Cl)c2)O1)NCc1ccccc1F	.	.	.	.	1.7	.
O=C(Nc1ccc(N2CCCCC2)cc1)c1ccccc1	-16.6	43.1	-14.5	-1.7	.	-0.1
Cc1ccc(NC(=O)CN2C(=O)S/C(=C\c3cc(Cl)c(OCC(=O)O)c(Cl)c3)C2=O)cc1	0.0	47.7	-6.4	0.0	38.8*	12.1
O=C(NNC1=NS(=O)(=O)c2ccccc21)c1ccc(Cl)cc1	0.0	89.5*	-3.9	0.0	0.9	-0.6
O=C(N1CCCCC1)N1CCN(c2ccc(Cl)cc2)CC1	-1.9	98.3*	.	0.1	.	-0.1
CCNC(=S)Nc1cc(-c2ccc(Cl)cc2)[nH]n1	-1.4	96.6*	-5.1	2.9	5.0	-2.8
CN(C)c1ccc(/C=N/NC(=O)c2ccccc2Cl)cc1	16.0	98.3*	2.9	-0.2	-1.2	12.9
CCCCN1C2=NC(c3ccccc3)CN2c2ccccc21 (centres undefined)	-1.7	93.4*	-11.3	0.0	-2.3	0.5
COCCNC(=O)COc1ccc(Nc2ccccc2)cc1	0.8	98.8*	5.8	-0.8	.	24.5
CCOC(=O)c1c(N2C(=O)Nc3ccccc3N2O)sc2c1CCCCC2	1.0	95.1*	-13.1	1.0	0.6	-0.6
Clc1cccc(N/N=C(\Cc2nc3ccccc3[nH]2)c2ccccc2)c1	-2.4	.	28.1	-2.3	.	0.5
CN(C)CC#Cc1ccc([C@H]2[C@@H](CO)N3C(=O)CN(C(=O)c4ccccc4)C[C@H]23)cc1	.	.	.	.	-33.4	.
CC(C)NC(=O)N(C)C[C@H]1OCCCC[C@H](C)Oc2ccc(NC(=O)C3CCCCC3)cc2C(=O)N([C@H](C)CO)C[C@@H]1C	.	.	.	.	0.9	.
O=C1OCC/C1=C\c1ccc(O)cc1	1.7	98.2*	-1.5	2.8	-0.2	.
COc1ccc(C(C)NC(=O)c2ccc(Cl)cc2)cc1OC (centres undefined)	-0.1	-5.8	21.4	.	.	-1.6
Cc1cc(C)c(C(=O)N2CCCC(Nc3ccc(C)c(C)c3)C2)o1 (centres undefined)	-2.7	99.3*	-6.0	-2.6	1.4	23.8
O=C(COc1ccccc1)NNc1nc2ccccc2s1	-6.7	99.2*	3.0	0.3	-1.6	0.3
Cc1ccc(NC2CCCN(C(=O)c3snnc3C)C2)cc1C (centres undefined)	-1.2	99.0*	-9.8	0.9	-2.6	0.2
COc1ccc(-c2cn(CC[C@H]3CC[C@@H](NS(=O)(=O)c4ccccc4C)[C@@H](CO)O3)nn2)cc1	.	.	.	.	-2.7	.

Assay outcomes as filed in PubChem.
